Laboratory results taken from the supplement of paper PMC9262897, “Low-cost anti-mycobacterial drug discovery using engineered E. coli” (Nature Communications, 2022).
Structures can show the parent of a compound that is named as a salt. ± gives the standard deviation of the averaged measurements.

What was measured:
Assay in all cases: growth (OD600 after 10 h); higher = more growth (less inhibition)
[1] = test system: E. coli TESEC Alr+ wild-type control; conditions: compound 0.1 mM; raw OD600 reference: median of DMSO wells 0.241, cell-free background 0.041
Method: (§1)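 TESEC Mtb Alr E. coli, or the Alr+ wild-type control, in 384-well plates with Prestwick library compounds at 0.1 mM and 1% DMSO, across arabinose induction levels of 1E3 to 1E7 nM. Growth is read as OD600 after 10 h at 37 °C in triplicate biological replicates.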

E. coli TESEC Mtb Alr [2] = conditions: compound 0.1 mM
Method: as §1

E. coli TESEC Mtb Asd = conditions: compound 0.1 mM
Method: (§2)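 TESEC E. coli strains in which the native enzyme is deleted and replaced by arabinose-inducible Mtb Asd, DapB, CysH or TrpD, each grown in its selective medium. Strains were screened against the Prestwick library at 0.1 mM and 1% DMSO in 384-well format at low and high arabinose induction. Growth is read as OD600 after 10 h in triplicate.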

E. coli TESEC Mtb DapB = conditions: compound 0.1 mM
Method: as §2

[3] = test system: E. coli TESEC Alr+ wild-type control; conditions: compound 0.1 mM; raw OD600 reference: median of DMSO wells 0.49, cell-free background 0.052
Method: (§3)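 TESEC Mtb Alr E. coli (ΔaraC ΔtolC ΔentC Δalr ΔdadX, arabinose-inducible Mtb Alr) or the Alr+ wild-type control strain, grown in defined M9-fructose medium without D-alanine in 96-well plates with Prestwick library compounds at 0.1 mM and 1% DMSO. Low Alr induction is 0.1 µM arabinose and high induction is 10 mM arabinose.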

E. coli TESEC Mtb Alr [4] = conditions: compound 0.1 mM; remark: listed apart in the source
Method: as §3

[5] = arabinose 1000 nM, raw OD600 reference: median of DMSO wells 0.294, cell-free background 0.041
[6] = arabinose 10000 nM, raw OD600 reference: median of DMSO wells 0.264, cell-free background 0.041
[7] = arabinose 100000 nM, raw OD600 reference: median of DMSO wells 0.201, cell-free background 0.041
[8] = arabinose 1000000 nM, raw OD600 reference: median of DMSO wells 0.193, cell-free background 0.041
[9] = arabinose 10000000 nM, raw OD600 reference: median of DMSO wells 0.146, cell-free background 0.041
[10] = arabinose induction (level): High, raw OD600 reference: median of DMSO wells 0.331, cell-free background 0.041
[11] = arabinose induction (level): Low, raw OD600 reference: median of DMSO wells 0.417, cell-free background 0.041
[12] = arabinose induction (level): High, raw OD600 reference: median of DMSO wells […], cell-free background 0.041
[13] = arabinose induction (level): Low, raw OD600 reference: median of DMSO wells 0.227, cell-free background 0.041
[14] = arabinose 100 nM, raw OD600 reference: median of DMSO wells 0.413, cell-free background 0.052
[15] = arabinose 10000000 nM, raw OD600 reference: median of DMSO wells […], cell-free background 0.052

| Structure (SMILES) | growth [1] | growth (E. coli TESEC Mtb Alr [2]; [5]) | growth (E. coli TESEC Mtb Alr [2]; [6]) | growth (E. coli TESEC Mtb Alr [2]; [7]) | growth (E. coli TESEC Mtb Alr [2]; [8]) | growth (E. coli TESEC Mtb Alr [2]; [9]) | growth (E. coli TESEC Mtb Asd; [10]) | growth (E. coli TESEC Mtb Asd; [11]) | growth (E. coli TESEC Mtb DapB; [12]) | growth (E. coli TESEC Mtb DapB; [13]) | growth [3] | growth (E. coli TESEC Mtb Alr [4]; [14]) | growth (E. coli TESEC Mtb Alr [4]; [15]) |
| --- | --- | --- | --- | --- | --- | --- | --- | --- | --- | --- | --- | --- | --- |
| Nc1cc(-c2ccncc2)c[nH]c1=O [Amrinone] | 0.237 ± 0.0081 | 0.308 ± 0.015 | 0.277 ± 0.017 | 0.193 ± 0.012 | 0.188 ± 0.0077 | 0.162 ± 0.008 | 0.463 ± 0.012 | 0.385 ± 0.074 | 0.206 ± 0.0051 | 0.271 ± 0.011 | 0.446 ± 0.027 | 0.38 ± 0.043 | 0.362 ± 0.026 |
| CCOC(=O)N1CCC(=C2c3ccc(Cl)cc3CCc3cccnc32)CC1 [Loratadine] | 0.146 ± 0.0043 | 0.17 ± 0.0039 | 0.205 ± 0.0047 | 0.173 ± 0.0098 | 0.0897 ± 0.0023 | 0.103 ± 0.0051 | 0.175 ± 0.01 | 0.246 ± 0.023 | 0.195 ± 0.0081 | 0.179 ± 0.0076 | 0.402 ± 0.0043 | 0.391 ± 0.0066 | 0.0517 ± 0.00062 |
| CN1CCN(C(c2ccccc2)c2ccc(Cl)cc2)CC1 (configuration not stated) [Chlorcyclizine hydrochloride] | 0.179 ± 0.0072 | 0.215 ± 0.021 | 0.174 ± 0.021 | 0.178 ± 0.0045 | 0.07137 ± 0.00015 | 0.1236 ± 0.00055 | 0.149 ± 0.0065 | 0.221 ± 0.0041 | 0.205 ± 0.014 | 0.261 ± 0.032 | 0.4416 ± 0.0038 | 0.4163 ± 0.0041 | 0.222 ± 0.033 |
| C[C@]12CC[C@@H]3c4ccc(O)cc4CC[C@H]3[C@@H]1CC[C@@H]2O [Estradiol-17 beta] | 0.125 ± 0.012 | 0.118 ± 0.052 | 0.214 ± 0.0069 | 0.157 ± 0.011 | 0.129 ± 0.0023 | 0.141 ± 0.0021 | 0.199 ± 0.0073 | 0.22 ± 0.0098 | 0.196 ± 0.0064 | 0.204 ± 0.012 | 0.43 ± 0.017 | 0.399 ± 0.012 | 0.218 ± 0.0046 |
| CCN(CC)CCOC(=O)C(c1ccccc1)C1CCCCC1 (configuration not stated) [Drofenine hydrochloride] | 0.149 ± 0.0031 | 0.203 ± 0.017 | 0.218 ± 0.0035 | 0.16 ± 0.0022 | 0.0678 ± 0.00092 | 0.1432 ± 0.00046 | 0.119 ± 0.0039 | 0.271 ± 0.017 | 0.156 ± 0.0038 | 0.179 ± 0.014 | 0.428 ± 0.026 | 0.407 ± 0.019 | 0.168 ± 0.058 |
| CN(C)CCCN1c2ccccc2CCc2ccc(Cl)cc21 [Clomipramine hydrochloride] | 0.04137 ± 0.00021 | 0.03983 ± 0.00015 | 0.03953 ± 0.00025 | 0.0451 ± 0.0062 | 0.04 ± 0.00035 | 0.0473 ± 0.0044 | 0.0467 ± 0.00076 | 0.0482 ± 0.0034 | 0.0466 ± 0.00055 | 0.0467 ± 0.00083 | 0.202 ± 0.26 | 0.4115 ± 0.0024 | 0.193 ± 0.066 |
| COc1ccc(C(=O)NCc2ccc(OCCN(C)C)cc2)cc1OC [Itopride] | 0.241 ± 0.0038 | 0.298 ± 0.0084 | 0.268 ± 0.011 | 0.229 ± 0.029 | 0.176 ± 0.0056 | 0.159 ± 0.0051 | 0.303 ± 0.083 | 0.365 ± 0.11 | 0.228 ± 0.028 | 0.268 ± 0.025 | 0.475 ± 0.063 | 0.407 ± 0.015 | 0.349 ± 0.0081 |
| Clc1ccccc1CN1CCc2sccc2C1 [Ticlopidine hydrochloride] | 0.0758 ± 0.011 | 0.0555 ± 0.015 | 0.0438 ± 0.0013 | 0.0705 ± 0.024 | 0.0437 ± 0.00091 | 0.0565 ± 0.0013 | 0.236 ± 0.03 | 0.323 ± 0.07 | 0.195 ± 0.0059 | 0.23 ± 0.029 | 0.429 ± 0.015 | 0.345 ± 0.085 | 0.06587 ± 0.00038 |
| CC1CC(OC(=O)C(O)c2ccccc2)CC(C)(C)N1C (configuration not stated) [Eucatropine hydrochloride] | 0.245 ± 0.0073 | 0.326 ± 0.015 | 0.282 ± 0.0064 | 0.194 ± 0.0092 | 0.191 ± 0.0054 | 0.156 ± 0.0098 | 0.479 ± 0.008 | 0.432 ± 0.065 | 0.199 ± 0.033 | 0.227 ± 0.024 | 0.444 ± 0.029 | 0.402 ± 0.014 | 0.36 ± 0.016 |
| COc1ccccc1Oc1c(NS(=O)(=O)c2ccc(C(C)(C)C)cc2)nc(-c2ncccn2)nc1OCCO [Bosentan] | 0.227 ± 0.0037 | 0.253 ± 0.0068 | 0.269 ± 0.014 | 0.276 ± 0.011 | 0.103 ± 0.0025 | 0.147 ± 0.0018 | 0.253 ± 0.045 | 0.335 ± 0.065 | 0.177 ± 0.022 | 0.247 ± 0.051 | 0.544 ± 0.091 | 0.417 ± 0.0042 | 0.237 ± 0.015 |
| c1ccc2c(c1)CCCc1cc(NCCN3CCOCC3)nnc1-2 | 0.215 ± 0.0088 | 0.285 ± 0.013 | 0.278 ± 0.0085 | 0.17 ± 0.029 | 0.149 ± 0.0053 | 0.133 ± 0.0058 | 0.194 ± 0.055 | 0.477 ± 0.044 | 0.179 ± 0.0094 | 0.2 ± 0.013 | 0.4846 ± 0.0026 | 0.4087 ± 0.0033 | 0.328 ± 0.03 |
| COc1ccc(CN(CCN(C)C)c2ccccn2)cc1 [Pyrilamine maleate] | 0.2136 ± 0.002 | 0.269 ± 0.018 | 0.263 ± 0.0074 | 0.179 ± 0.008 | 0.154 ± 0.0054 | 0.135 ± 0.0052 | 0.206 ± 0.052 | 0.426 ± 0.034 | 0.188 ± 0.017 | 0.211 ± 0.029 | 0.528 ± 0.077 | 0.3958 ± 0.0033 | 0.321 ± 0.015 |
| CCN(CC)CCNC(=O)c1ccc(N)cc1 [Procainamide hydrochloride] | 0.239 ± 0.0037 | 0.306 ± 0.019 | 0.2558 ± 0.0023 | 0.209 ± 0.043 | 0.192 ± 0.002 | 0.141 ± 0.0042 | 0.341 ± 0.0095 | 0.42 ± 0.039 | 0.192 ± 0.015 | 0.201 ± 0.0082 | 0.634 ± 0.046 | 0.408 ± 0.01 | 0.364 ± 0.0095 |
| CC[N+](CC)(CC)CCC(O)(c1ccccc1)C1CCCCC1 (configuration not stated) [Tridihexethyl chloride] | 0.2104 ± 0.0021 | 0.298 ± 0.015 | 0.2775 ± 0.0026 | 0.199 ± 0.019 | 0.185 ± 0.015 | 0.144 ± 0.0075 | 0.349 ± 0.028 | 0.369 ± 0.085 | 0.207 ± 0.026 | 0.233 ± 0.037 | 0.437 ± 0.045 | 0.417 ± 0.0044 | 0.335 ± 0.018 |
